Assay results as given in PubChem BioAssay (NCI).
Compounds without any hit were thinned out: in the full panel of roughly 83,000, 20% have a hit.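 Single-dose data. Exposure time 48 hours. Values below 10 considered active.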 The source made the active and inactive calls.

Key:
Experiment in all cases: NCI-60 one-dose screen, 48 h (100 = growth as untreated, 0 = no growth, -100 = all killed)
SR leukemia = conditions: 10 µM unless noted
RPMI-8226 leukemia = conditions: 10 µM unless noted
OVCAR-8 ovarian = conditions: 10 µM unless noted
OVCAR-5 ovarian = conditions: 10 µM unless noted
OVCAR-4 ovarian = conditions: 10 µM unless noted
SK-OV-3 ovarian = conditions: 10 µM unless noted
IGROV1 ovarian = conditions: 10 µM unless noted
OVCAR-3 ovarian = conditions: 10 µM unless noted
HS 578T breast = conditions: 10 µM
NCI/ADR-RES ovarian = conditions: 10 µM unless noted
T-47D breast = conditions: 10 µM unless noted
BT-549 breast = conditions: 10 µM unless noted
MDA-MB-435 melanoma = conditions: 10 µM unless noted
SW-620 colon = conditions: 10 µM unless noted
MCF7 breast = conditions: 10 µM unless noted
HCT-116 colon = conditions: 10 µM unless noted
HCC-2998 colon = conditions: 10 µM unless noted
KM12 colon = conditions: 10 µM unless noted

Measured: growth

CCOC(=O)C1=C(C)NC(SCc2nnc(-c3ccc(Cl)cc3)o2)=NC1c1ccc(Br)cc1 (centres undefined)
inactive: SR leukemia 38.8% | RPMI-8226 leukemia 38.4% | OVCAR-8 ovarian 72.7% | OVCAR-5 ovarian 93.9% | OVCAR-4 ovarian 69.6% | SK-OV-3 ovarian 82% | IGROV1 ovarian 65.5% | OVCAR-3 ovarian 77.5% | HS 578T breast 87.1% | NCI/ADR-RES ovarian 67.5% | T-47D breast 48% | BT-549 breast 79.8% | MDA-MB-435 melanoma 65.1% | SW-620 colon 91% | MCF7 breast 44.8% | HCT-116 colon 48.6% | HCC-2998 colon 91.2% | KM12 colon 76%

COc1cc2nccc(Oc3ccc(NC(=O)C4(C(=O)Nc5ccc(F)cc5)CC4)cc3)c2cc1OC(=O)c1ccc(N)cc1
inactive: RPMI-8226 leukemia 10.4% | OVCAR-8 ovarian 51.9% | OVCAR-5 ovarian 31% | OVCAR-4 ovarian 51.7% | SK-OV-3 ovarian 69.6% | IGROV1 ovarian 60.7% | OVCAR-3 ovarian 47.5% | NCI/ADR-RES ovarian 35.5% | T-47D breast 19.5% | BT-549 breast 36.1% | MDA-MB-435 melanoma 33.2% | SW-620 colon 33.5% | MCF7 breast 23.8% | HCT-116 colon 23.1% | HCC-2998 colon 25.8% | KM12 colon 12.3%
active: SR leukemia 9.85% | HS 578T breast -16.9%

COc1cc(Cn2c(-c3ccccc3)cc3c2-c2oncc2CC3)cc(OC)c1OC
inactive: RPMI-8226 leukemia 40.5% | OVCAR-8 ovarian 34.2% | OVCAR-5 ovarian 69.1% | OVCAR-4 ovarian 54.8% | SK-OV-3 ovarian 13% | IGROV1 ovarian 18.4% | T-47D breast 38.1% | BT-549 breast 41.2% | SW-620 colon 24.3% | MCF7 breast 14.1% | HCT-116 colon 25.3% | HCC-2998 colon 42.7% | KM12 colon 26.2%
active: SR leukemia 8.51% | OVCAR-3 ovarian -44.3% | HS 578T breast -1.69% | NCI/ADR-RES ovarian 4.65% | MDA-MB-435 melanoma -58.1%

COc1ccc(/C=C(/C(=O)N2CCN(c3ccccc3)CC2)c2cc(OC)c(OC)c(OC)c2)cc1N
inactive: SR leukemia 12.5% | OVCAR-8 ovarian 19.7% | OVCAR-5 ovarian 53.2% | OVCAR-4 ovarian 52.3% | SK-OV-3 ovarian 36.9% | IGROV1 ovarian 36.3% | HS 578T breast 36.6% | T-47D breast 65.3% | SW-620 colon 25.9% | MCF7 breast 19.9% | HCC-2998 colon 25.3% | KM12 colon 14.4%
active: RPMI-8226 leukemia 7.73% | OVCAR-3 ovarian -43.8% | NCI/ADR-RES ovarian 7.6% | BT-549 breast 9.88% | MDA-MB-435 melanoma -48.7% | HCT-116 colon 9.1%

CCCNC(=S)N/N=C(\C)c1ccccn1
active: IGROV1 ovarian 9.27% | MCF7 breast 6.77% | HCT-116 colon 4.71%
inactive: SR leukemia 10% | RPMI-8226 leukemia 20% | OVCAR-8 ovarian 25.2% | OVCAR-5 ovarian 49.3% | OVCAR-4 ovarian 14.8% | SK-OV-3 ovarian 29.3% | OVCAR-3 ovarian 41.4% | HS 578T breast 32.9% | NCI/ADR-RES ovarian 11.5% | T-47D breast 37.2% | BT-549 breast 32.4% | MDA-MB-435 melanoma 49% | SW-620 colon 33.4% | HCC-2998 colon 44.2% | KM12 colon 32%

O=C(Nc1ccc(Oc2ccc(Nc3nc4ccccc4s3)cc2)cc1)Nc1ccc(Cl)c(C(F)(F)F)c1
inactive: OVCAR-5 ovarian 23.6% | OVCAR-4 ovarian 17.7% | SK-OV-3 ovarian 12.1% | IGROV1 ovarian 17%
active: SR leukemia 0.688% | RPMI-8226 leukemia -19.5% | OVCAR-8 ovarian 6.28% | OVCAR-3 ovarian -3.18% | HS 578T breast 7.39% | NCI/ADR-RES ovarian 5% | T-47D breast 3.71% | BT-549 breast -1.46% | MDA-MB-435 melanoma 0.432% | SW-620 colon 8.67% | MCF7 breast 4.73% | HCT-116 colon 0.0223% | HCC-2998 colon 2.48% | KM12 colon 0.448%

Cc1cc(Cl)c2ccc(N(C)C)cc2n1
inactive: SR leukemia 87.3% | RPMI-8226 leukemia 97% | OVCAR-8 ovarian 102% | OVCAR-5 ovarian 105% | OVCAR-4 ovarian 105% | SK-OV-3 ovarian 97.4% | IGROV1 ovarian 106% | OVCAR-3 ovarian 104% | HS 578T breast 96.9% | NCI/ADR-RES ovarian 104% | T-47D breast 90.7% | BT-549 breast 111% | MDA-MB-435 melanoma 102% | SW-620 colon 99.5% | MCF7 breast 92.1% | HCT-116 colon 105% | HCC-2998 colon 101% | KM12 colon 104%

COc1ccc(Nc2ncccc2C(=O)NCc2cn(Cc3cc(OC)cc(OC)c3)nn2)cc1
inactive: SR leukemia 84.8% | RPMI-8226 leukemia 99.8% | OVCAR-8 ovarian 97.6% | OVCAR-5 ovarian 106% | OVCAR-4 ovarian 98% | SK-OV-3 ovarian 98.7% | IGROV1 ovarian 113% | OVCAR-3 ovarian 96.5% | HS 578T breast 86.2% | NCI/ADR-RES ovarian 89.7% | T-47D breast 93.6% | BT-549 breast 98.4% | MDA-MB-435 melanoma 106% | SW-620 colon 105% | MCF7 breast 104% | HCT-116 colon 94.8% | HCC-2998 colon 103% | KM12 colon 102%
